Compounds with a hit are over-represented: about 19% of the library has one in this group of screens.
HT1080-NT tox = kills 2HG-producing HT-1080-NT fibrosarcoma cells. 360,000 compounds, 1.6% hits. HT-1080-NT fibrosarcoma viability, CellTiter-Glo ATP luminescence, 48 h. Potency, µM (titrated, usually from 46.1 µM), inactives show at the top dose activity, negative = less viability, actives largely listed as cytotoxic;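 further: NT is the 2HG producing partner of a matched IDH1 knockdown line; potency means the concentration at half of the fitted maximal effect; 0% = DMSO-treated cells and -100% = media-only wells without cells; nearly all actives have a fitted effect of over 55% in size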
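HT-1080-NT; 750 cells/well; 5% FBS RPMI; 48 h compound, 37 degrees C; CellTiter-Glo luminescence; curve fitting and curve-class assignment.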
TDP1 cell CPT = growth inhibition of DT40 Tdp1-/-;hTDP1 cells with camptothecin (screen for TDP1 inhibitors). chicken DT40 Tdp1-/-;hTDP1 cells + 20 nM CPT, ATP luminescence, 48 h. Potency, µM (top dose mostly 46.2 µM), without a hit: at the highest dose activity change, negative = growth inhibition, actives largely listed as inhibitors. 420,000 compounds, 12% hits. AID 686979; further: potency means the concentration at half of the fitted maximal effect; nearly all actives have a fitted effect of over 55% in size
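Cell growth measured by CellTiter-Glo luminescence after a minimum 48 h, 37 C compound exposure with 20 nM CPT in Tdp1-knockout DT40 cells stably expressing hTDP1, seeded 400/well; qHTS titration format.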
TDP1 cell noCPT = qHTS for Inhibitors of human tyrosyl-DNA phosphodiesterase 1 (TDP1): qHTS in cells in absence of CPT | Potency, µM (series often up to 46.2 µM), for the others: top-dose activity change, negative = growth inhibition, most hits filed as inhibitors | 420,000 compounds, 15% hits | DT40 Tdp1-/- hTDP1 cells, no CPT, ATP luminescence, 48 h; further: potency means the concentration at half of the fitted maximal effect; nearly all actives have a fitted effect of over 55% in size
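Growth kinetics read by CellTiter-Glo luminescence after ≥48 hr at 37 °C. Cells: DT40 Tdp1-/- stably carrying human TDP1, 400 per well, compound exposure in the absence of CPT (DMSO vehicle).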
IL1B secr inh = inhibitors of inflammasome signaling (IL-1 beta secretion). AID 743279. 360,000 compounds, 4.7% hits. activity change, % at 57.5 µM. THP-1 LPS/ATP IL-1B secretion, AlphaLISA, 16 h; hits give low values; in the data active means activity change below about -50%; inconclusive means mostly about -30% to -49%
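Secreted IL-1B measured by AlphaLISA bead assay after 16 h compound exposure of THP-1 cells; compounds (final up to 57.5 uM) added 1 h before LPS (250 ng/mL) and ATP (1.25 mM) stimulation; lower signal means less secretion.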
uPA surface inh = blocks generation of uPA at the cell surface; cell surface uPA generation assay, qHTS; 330,000 compounds, 0.31% hits; Potency, µM (titrated, usually from 38.3 µM), for the others: top-dose activity change, negative = inhibition, most hits filed as inhibitors; active means well fitted inhibition curve with a large enough effect; inconclusive means small, poorly fitted or top-dose-only effect; inactive means no such curve, though single readings can be large or run the other way; tested in mouse RAW 264.7 cells; further: potency means the concentration at half of the fitted maximal effect; nearly all actives have a fitted effect of over 55% in size
HT1080 IDH1KD tx = kills HT-1080 cells with IDH1 knockdown; HT-1080 IDH1 knockdown viability, ATP luminescence, 48 h; Potency, µM (top dose mostly 46.1 µM), inactives show at the top dose activity, negative = toxicity, usual class: cytotoxic; 360,000 compounds, 2% hits; AID 686971;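 further: potency means the concentration at half of the fitted maximal effect; 0% = DMSO wells and -100% = cell-free medium wells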
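Assay cells: HT-1080 with IDH1 knockdown, 750 per well, RPMI/5% FBS. Exposure: 48 h at 37 °C following 2 h pre-incubation. Read: CellTiter-Glo luminescence; fitted concentration-response, curve class assigned.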
* marks the source's active call; other numbers are inactive results; i = inactive; ? = inconclusive; nt = no result shown; [ ] = remark or other dose. Unless noted, the call rests on the fitted dose curve; in most records, active means well fitted curve in the direction sought with a large enough effect; inconclusive means small, poorly fitted or top-dose-only effect, or another doubt; inactive means no such curve, though single readings can be large; an effect the other way counts as inactive or inconclusive. Unless noted, on the % scale 0 is the no-effect control and ±100 the full control effect.

SMILES	HT1080-NT tox	TDP1 cell CPT	TDP1 cell noCPT	IL1B secr inh	uPA surface inh	HT1080 IDH1KD tx
Cc1ccc(NC(=O)CSc2nc3n[nH]c(C)c3c(=N)n2-c2ccccc2C)cc1C	nt	-28%	?	nt	nt	nt
CC(=O)NCCn1c(SCc2cc(F)ccc2F)nc2ccccc2c1=O	-5%	?	?	8	nt	?
COc1ccccc1N1CCN(C2C(=O)Nc3ccccc3-n3nnnc32)CC1 (stereo not drawn)	-18%	?	?	7	nt	-18%
COc1ccc(C)cc1S(=O)(=O)NCC(c1cccs1)S(=O)(=O)c1ccc(C)cc1 (stereo not drawn)	nt	23µM*	?	nt	nt	nt
CC(OC(=O)c1cccc(-n2cnnn2)c1)C(=O)Nc1cccc(Cl)c1 (stereo not drawn)	-5%	?	?	-1	?	-10%
O=C1C=CC(=O)N1c1ccc2c(c1)Cc1cc(F)ccc1-2	23%	1.6µM*	2.1µM*	-64*	-8%	-8%
O=C(Nc1ccc(OC(F)(F)F)cc1)C1CCCN(S(=O)(=O)c2cccnc2)C1 (stereo not drawn)	-21%	18µM*	13µM*	7	-4%	?
CC(C)(C)OC(=O)C[C@H]1C/C=C\C[C@@H](CC(=O)N(CCO)Cc2ccccc2)C(=O)N[C@H](Cc2c[nH]c3ccccc23)COC1=O	0%	?	18µM*	-22	1%	-7%
Cc1cc(NS(=O)(=O)c2ccc(NC(=O)c3ccc([N+](=O)[O-])cc3)cc2)nc(C)n1	10%	-1%	-13%	51	nt	16%
Cc1nc(-c2ccc(S(=O)(=O)Oc3ccc(Cl)cc3Cl)s2)cs1	?	13µM*	18µM*	-1	-4%	?
O=C(Nc1ccc(F)cc1)OCCOc1ccc([N+](=O)[O-])cc1	-2%	-15%	?	57	6%	-1%
O=c1oc2ccccc2nc1/C=C(O)/C=C/c1ccc(F)cc1	3%	9.2µM*	15µM*	-14	-8%	1%
CCC(Oc1ccc(C)cc1)C(=O)Nc1ccccc1C(=O)N1CCOCC1 (stereo not drawn)	1%	2%	-13%	i	0%	3%
Cc1ccc(-n2c(NN)nc3ccccc3c2=O)c(C)c1	-23%	?	?	-4	2%	-20%
COc1ccc(CC(=O)Nc2sc3c(c2C(=O)Nc2ccc(C)cc2)CCCCC3)cc1	nt	?	16µM*	nt	nt	nt
CCCCNCCCOc1cc(Cl)ccc1Cl	?	?	?	?	-6%	-24%
O=C1c2ccccc2C(=O)N1Cc1ccc2c(c1)OCO2	10%	13%	12%	1	nt	-2%
Cc1cccc(Cn2c(=O)n(-c3ccc(CC(=O)NCc4ccco4)cc3)c(=O)c3sccc32)c1	?	26µM*	15µM*	-13	?	?
CSc1ccc(C2NC(=O)c3ccccc3N2)cc1 (stereo not drawn)	18µM*	10µM*	16µM*	35	-16%	9.2µM*
CSCCC(NS(=O)(=O)c1ccc(C)cc1)C(=O)N1CCCCCCC1 (stereo not drawn)	0%	?	16µM*	-4	-3%	6%
COc1ccccc1Cc1c(-c2ccc(C#N)cc2)nc2c(Cl)cc(C(F)(F)F)cn12	-9%	23µM*	15µM*	28	nt	-3%
CC(=O)Nc1cccc(C(=O)NC2CCCc3c2cnn3-c2cc(C)cc(C)c2)c1 (stereo not drawn)	-1%	5%	3%	17	-3%	-2%
Cc1cccc(C)c1NC(=O)CN(C)C(=O)C1CCN(c2ncnc3sc(C)c(C)c23)CC1	-12%	?	?	-6	-2%	-11%
Cc1ccc(SCc2ccc(C(=O)N3CCCCC3)cc2)cc1	-7%	-10%	?	-10	1%	2%
OC1CCN(c2cc(-c3ccccc3)nc3cc(-c4ccc(F)cc4)nn23)CC1	10%	15%	?	-8	2%	2%
SMILES	HT1080-NT tox	TDP1 cell CPT	TDP1 cell noCPT	IL1B secr inh	uPA surface inh	HT1080 IDH1KD tx
O=C(CSc1nc2ccccc2c(=O)n1-c1ccccc1)N1CCCc2ccccc21	-7%	-1%	?	-17	1%	-16%
COc1ccc(C(NC(=O)C2CCN(Cc3cc(OC)cc(OC)c3)CC2)c2ccccn2)cc1 (stereo not drawn)	5%	2%	-29%	-14	nt	19%
CC(C)(C)c1ccc(C(=O)N2CCC2(C)C(=O)Nc2cccc(C#N)c2)cc1 (stereo not drawn)	?	16µM*	16µM*	-1	nt	?
Cc1ccccc1C(=O)Nc1ccc(N2CCCC2)cc1	-3%	?	-1%	-55*	-3%	1%
NS(=O)(=O)c1ccc(CCNc2ccc(C(F)(F)F)cn2)cc1	-2%	1%	-16%	48	-1%	-21%
C=CCC1NS(=O)(=O)OC(CCc2ccccc2)C1O (stereo not drawn)	7%	-6%	-7%	23	15%	9%
C=C1C=C(C(F)F)n2ncc(C(=O)NCc3ccc(Cl)cc3)c2N1	nt	-6%	-28%	nt	nt	nt
COc1ccc(S(=O)(=O)NC(C(=O)OCC(=O)Nc2ccc(N3CCOCC3)cc2)C(C)C)cc1 (stereo not drawn)	1%	-24%	?	17	-2%	-10%
COCCCNC(=O)N1CCN(c2nnc(C)c3c(C)n(-c4ccc(Cl)cc4)nc23)CC1	nt	-10%	-12%	nt	nt	nt
Cc1ccc(CN2C(=O)C(CC(C)C)Nc3ncnc(N4CCOCC4)c32)cc1 (stereo not drawn)	0%	-9%	-27%	14	1%	9%
CC(C)(C)OC(=O)NCCCC[C@H](NC(=O)c1[nH]cnc1C(=O)N[C@@H](Cc1ccccc1)C(=O)OC(C)(C)C)C(=O)OC(C)(C)C	-5%	21µM*	9.2µM*	-56*	?	-17%
Cc1ccc(NS(=O)(=O)c2ccc(C(=O)N3CCCCCC3)cc2)cc1	-2%	?	?	33	-3%	-3%
COc1ccc(-c2cc(C(=O)Nc3cc(OC)c(OC)c(OC)c3)no2)cc1OC	-2%	?	?	7	nt	-2%
COc1ccc(-n2nc(C(=O)c3cccs3)cc(-c3nc4ccccc4[nH]3)c2=N)cc1	-6%	5.8µM*	5.8µM*	?	-5%	-21%
O=C(c1cccc(S(=O)(=O)N2CCc3ccccc32)c1)N1CCCC(C(F)(F)F)C1 (stereo not drawn)	-12%	10µM*	21µM*	16	4%	-4%
COc1ccc(C)cc1NC(=O)c1ccc2c(c1)N(Cc1cccc(Cl)c1)C(=O)c1ccccc1S2=O (stereo not drawn)	nt	-10%	-9%	nt	nt	nt

Screening results as filed in PubChem BioAssay.
